Experiment [1] is described as follows: BET inhibitor-based combinations targeting novel dependencies in MECOM-rearranged (r) AML: SET-2 cell line (AID 2202231). Also: nearly all actives have a fitted effect of over 35% in size.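 As to viability: plate controls were DMSO treated cells for no effect and wells without cells for full effect.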 Conditions: SET-2 AML cells viability, CellTiter-Glo luminescence, 48 h; viability: hits give low values, concentration not given here. In outline:
(§1)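 500 cells/well; 11-pt dose curve; 48 h, standard incubator; CellTiter-Glo luminescence after 15 min RT; DMSO/empty-well normalization; AUC plus Z-AUC (mean-centered within each line).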
(In general: In ATP-based viability assays light output follows the ATP content of the culture.)

A short description of experiment [2]: BET inhibitor-based combinations targeting novel dependencies in MECOM-rearranged (r) AML: MV-4-11 cell line (AID 2202233). Also: nearly all actives have a fitted effect of over 45% in size. In outline: (§2)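 Cells were plated at 500 per well and exposed to each drug across an 11-point dose range for 48 hr at standard incubator conditions. Viability was read by CellTiter-Glo luminescence, and activity was expressed as AUC and per-cell-line Z-transformed AUC.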

The nature of experiment [3]: BET inhibitor-based combinations targeting novel dependencies in MECOM-rearranged (r) AML: HNT-34 cell line (AID 2202234). Also: nearly all actives have a fitted effect of over 35% in size. In outline:
as §2

Experiment [4] can be described thus: BET inhibitor-based combinations targeting novel dependencies in MECOM-rearranged (r) AML: AML-191 cell line (AID 2202236; also: nearly all actives have a fitted effect of over 35% in size). The method, boiled down: as §1
The nature of experiment [5]: BET inhibitor-based combinations targeting novel dependencies in MECOM-rearranged (r) AML: AML-194 cell line (AID 2202237; also: nearly all actives have a fitted effect of over 40% in size). In outline: as §1
A short description of experiment [6]: BET inhibitor-based combinations targeting novel dependencies in MECOM-rearranged (r) AML: UCSD-AML1 cell line (AID 2202235). Also: nearly all actives have a fitted effect of over 40% in size. In outline:
as §2

22 compounds from PubChem BioAssay (NCATS) can be followed below.

Each structure is given as a SMILES string. Results filed as inconclusive are left out. Values without a mark were called inactive. Active and inactive are the calls of the source. Calls follow the shape of the dose curve; as a rule, active = well fitted curve in the direction sought with a large enough effect; inconclusive = small, poorly fitted or top-dose-only effect, or another doubt; inactive = no such curve, though single readings can be large; an effect the other way counts as inactive or inconclusive.
Potency is read from the fitted curve at half-maximal effect.

Turning to `CCCNC(=O)c1cn2ncnc(Nc3cc(C(=O)NC4CC4)ccc3C)c2c1C`, the viability – broadly, a read-out of living cells in per cent, often relative to untreated cells – in experiment [1] is 99.9%. Besides, the Potency entry in experiment [2], in experiment [3], in experiment [4] and in experiment [5] was “inactive” in each case.
Take `C[C@H]1CN(C2COC2)CCN1c1ccc(Nc2cc(-c3ccnc(N4CCn5c(cc6c5CC(C)(C)C6)C4=O)c3CO)cn(C)c2=O)nc1`: the viability in experiment [1] was 121%. For the same compound, the Potency in experiment [2] was 14.8 µM (active). Moreover, the Potency entry in experiment [6], in experiment [4] and in experiment [5] was “inactive” each time.
`CC#Cc1cncc(-c2ccc3c(c2)[C@@]2(N=C(C)C(N)=N2)C2(CCC(OC)CC2)C3)c1` (stereo partly specified): in experiment [1], the viability is 107%. Besides, the Potency in experiment [2] was 18.6 µM (active). The Potency entry in experiment [3] and in experiment [5] was “inactive” in each case.
For the compound `O=C(O)/C=C/c1ccc(Cn2ccnc2)cc1`, the viability in experiment [1] is 125%. Further, the Potency entry in experiment [2], in experiment [3], in experiment [4] and in experiment [5] was “inactive” throughout.
For the compound `Cc1ccc(-c2ncn(-c3ccc(Nc4nccc(-c5cccc(N6CCOCC6)c5)n4)cc3)n2)cn1`, the Potency in experiment [1] is 3.72 µM (active); in experiment [2] it was 2.35 µM (active); in experiment [3], 2.95 µM (active); in experiment [6], 2.35 µM (active); in experiment [4], 2.35 µM (active); in experiment [5], 2.95 µM (active).
Consider `CC1=C(/C=C/C(C)=C/C=C/C(C)=C/C=C/C=C(C)/C=C/C=C(C)/C=C/C2=C(C)CCCC2(C)C)C(C)(C)CCC1`, for which, in experiment [1], the viability is 103%. In addition, the Potency in experiment [2] is 23.5 µM (active). The Potency result in experiment [6], in experiment [4] and in experiment [5] was “inactive” throughout.
For the compound `Cn1c(-c2ccccc2C(F)(F)F)nnc1C12CCC(c3noc(C4CC(F)(F)C4)n3)(CC1)CC2`, the viability in experiment [1] was 105%. The Potency in experiment [2] was 16.6 µM (active). Besides, the Potency result in experiment [3], in experiment [6], in experiment [4] and in experiment [5] was “inactive” throughout.
`COc1cc2c(NC3CCN(C)CC3)nc(N3CCCN(C)CC3)nc2cc1OCCCN(C)C`: the viability in experiment [1] was 112%. Moreover, the Potency entry in experiment [2], in experiment [3], in experiment [4] and in experiment [5] was “inactive” in each case.
Regarding `c1ccc2[nH]c(-c3cscn3)nc2c1`, in experiment [1], the viability is 111%. Further, the Potency result in experiment [2] and in experiment [6] was “inactive” in each case. The Potency in experiment [4] was 18.6 µM (active).
As for `O=c1sn(-c2cccc3ccccc23)c(=O)n1Cc1ccccc1`, the viability in experiment [1] was 92.2%. Besides, the Potency is 11.8 µM (active) in experiment [2] and 14.8 µM (active) in experiment [5]. Moreover, in experiment [3], the Potency result is “inactive”.
Consider `C=CCc1cccc(/C=N/NC(=O)CN2CCN(Cc3ccccc3)CC2)c1O`, for which the Potency in experiment [1] is 20.9 µM (active); in experiment [2], 16.6 µM (active); in experiment [6], 23.5 µM (active); in experiment [4], 8.33 µM (active); in experiment [5], 14.8 µM (active).
On to `CN[C@@H](C)C(=O)N[C@H](C(=O)N1CCC[C@H]1c1nc(C(=O)c2ccc(F)cc2)cs1)C1CCCCC1`, for which the Potency in experiment [1] is 16.6 µM (active); in experiment [2] it was 16.6 µM (active); in experiment [6] it was 20.9 µM (active).
For the compound `CO[C@H]1O[C@@H]2O[C@@]3(C)CC[C@H]4[C@H](C)CC[C@@H]([C@H]1C)[C@@]24OO3`, the values for the Potency in experiment [1], in experiment [2] and in experiment [4] were 20.9 µM (active), 4.17 µM (active) and 16.6 µM (active), respectively. In experiment [6], the Potency result is “inactive”.
In the case of `O=C(/C=C/c1ccc2ccc(C(F)(F)F)cc2n1)c1ccncc1`, the Potency in experiment [1] is 2.63 µM (active); in experiment [2], 1.05 µM (active); in experiment [6], 1.66 µM (active); in experiment [4], 1.86 µM (active); in experiment [5], 2.35 µM (active).
In the case of `O=C1S/C(=C\c2ccc(OCc3cccc(B(O)O)c3)cc2)C(=O)N1Cc1ccc(F)cc1`, the viability in experiment [1] is 87.6%. The Potency in experiment [2] and in experiment [4] was 18.6 µM (active) throughout. Further, the Potency result in experiment [6] and in experiment [5] was “inactive” throughout.
Regarding `CC[C@H](CO)Nc1nc(NCc2ccccc2)c2ncn(C(C)C)c2n1`, the Potency in experiment [1] was 26.3 µM (active); in experiment [2], 20.9 µM (active); in experiment [6] it was 26.3 µM (active); in experiment [4], 23.5 µM (active).
Turning to `CC(C)(CO)n1cc(C(=O)c2cncc(NC(=O)Cc3ccc(Cl)cn3)c2)c2cnc(N)nc21`, the viability in experiment [1] is 125%. The Potency was 7.42 µM (active) in experiment [2] and 0.0833 µM (active) in experiment [5]. The Potency result in experiment [3] and in experiment [6] was “inactive” in each case.
With `C=C1C(=CC=C2CCC[C@]3(C)[C@@H]([C@H](C)C=C[C@H](C)C(C)C)CC[C@@H]23)C[C@@H](O)C[C@@H]1O`, the Potency was 23.5 µM (active) in experiment [1], 16.6 µM (active) in experiment [2] and 23.5 µM (active) in experiment [4]. Further, the Potency result in experiment [6] is “inactive”.
Regarding `COc1ccc(C(=O)N2CCN(C(=O)/C=C/c3ccc(Br)cc3)CC2)cc1`, the viability in experiment [1] was 111%. In addition, in experiment [2], the Potency is 11.8 µM (active). Besides, the Potency entry in experiment [6], in experiment [4] and in experiment [5] was “inactive” each time.
With `C[C@@H]1N=C(N)NC(N(C)C)=N1`, in experiment [1], the viability is 102%. The Potency result in experiment [2], in experiment [3], in experiment [6], in experiment [4] and in experiment [5] was “inactive” each time.
For `N#Cc1ccc(N(Cc2ccc(Br)cc2)n2cnnc2)cc1`, the viability in experiment [1] was 93.5%. Moreover, the Potency in experiment [2] was 20.9 µM (active); in experiment [3], 16.6 µM (active). Besides, the Potency entry in experiment [6], in experiment [4] and in experiment [5] was “inactive” throughout.
For `Nc1nc(OC(c2ccc(-c3cccc(F)c3)cc2)C(F)(F)F)cc(-c2ccc(C[C@@H](N)C(=O)O)cc2)n1` (stereo partly specified), in experiment [1], the viability is 100%. The Potency result in experiment [2], in experiment [6], in experiment [4] and in experiment [5] was “inactive” throughout.
